Source: PubChem (National Center for Advancing Translational Sciences (NCATS))
GLS inhibitor: qHTS for Inhibitors of Glutaminase (GLS); 410,000 tested, 0.21% active; AID 624170, 2012; Glutaminase kidney isoform, mitochondrial (Homo sapiens), O94925; GLS enzymatic activity, qHTS titration; Potency, µM (doses to about 45.5 µM), inactives show at the top dose activity change, negative = inhibition, usual class: inhibitors; further: on the % scale 0 is the no-effect control and ±100 the full control effect
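Coupled fluorescence readout: glutamate oxidase/HRP/Amplex Red detect glutamate formed by hKGA from L-glutamine (1 mM solution added). Buffer 45 mM KH2PO4 pH 8.2, 0.02% Tween-20; reads at t0 and 30 min RT.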
JMJD2A Tudor: qHTS Assay for Inhibitors of JMJD2A-Tudor Domain. Lysine-specific demethylase 4A (Homo sapiens), O75164. Potency, µM (doses to about 114 µM), for inactives: at the highest dose activity change, negative = inhibition, actives largely listed as inhibitors. AlphaScreen JMJD2A-Tudor / H3K4me3 peptide binding. 390,000 tested, 4.4% active. AID 504339, 2011; further: on the % scale 0 is the no-effect control and ±100 the full control effect; nearly all actives have a fitted effect of over 50% in size
BAZ2B block: qHTS Assay for Inhibitors of BAZ2B | Bromodomain adjacent to zinc finger domain protein 2B (Homo sapiens), Q9UIF8 | AlphaScreen BAZ2B-H3K14Ac peptide displacement | Potency, µM (top dose mostly 114 µM), inactives show top-dose activity change, negative = inhibition, usual class: inhibitors | 360,000 tested, 4.4% active | AID 504333, 2011; further: on the % scale 0 is the no-effect control and ±100 the full control effect; nearly all actives have a fitted effect of over 60% in size
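Compounds, titrated to a top concentration of 110 uM, were incubated 30 min at room temperature with preformed BAZ2B/acetyl-K14 H3 peptide complex (50 nM each). Proximity signal was measured by AlphaScreen after 20 min with beads.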
HP1b chromo inh: HTS for Inhibitors of HP1-beta Chromodomain Interactions with Methylated Histone Tails | Chromobox protein homolog 1 (Homo sapiens), P83916 | AlphaScreen HP1-beta / biotin-H3K9me3 peptide binding | Potency, µM (highest dose often 114 µM), inactives show at the highest dose activity change, negative = inhibition, most hits filed as inhibitors | 390,000 tested, 0.56% active; further: nearly all actives have a fitted effect of over 70% in size
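AlphaScreen: HP1-beta (50 nM) preformed 30 min with biotin-H3(1-18)K9me3 peptide (50 nM) in PBS pH 7.4, 0.01% Tween-20. Compound added for 30 min at RT, then streptavidin donor/nickel chelate acceptor beads (10 ug/mL) for 30 min.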
G9a block: qHTS Assay for Inhibitors of Histone Lysine Methyltransferase G9a; Potency, µM (highest dose often 102 µM), inactives show top-dose activity, negative = inhibition, actives largely listed as inhibitors; G9a H3K9 monomethylation, AlphaScreen, 2 h; AID 504332, 2011; 350,000 tested, 8.8% active; further: on the % scale 0 is the no-effect control and ±100 the full control effect; nearly all actives have a fitted effect of over 75% in size
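G9a (20 nM) was preincubated 15 min with compound, then reacted 2 h at room temperature with 500 nM biotin-H3K9 peptide and 20 µM SAM. Monomethyl-H3K9 detected by AlphaScreen using anti-H3K9me1 antibody.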
Active calls of the source: *; u = inconclusive; x = no result shown; [ ] = remark or other dose. Shown are actives, neighbours in structure and some others; about 10% of the full set was active somewhere. The call rests on the fitted dose curve; in most records, active means well fitted curve in the direction sought with a large enough effect; inconclusive means small, poorly fitted or top-dose-only effect, or another doubt; inactive means no such curve, though single readings can be large; an effect the other way counts as inactive or inconclusive. Potency means the concentration at half of the fitted maximal effect.

SMILES	GLS inhibitor	JMJD2A Tudor	BAZ2B block	HP1b chromo inh	G9a block
CCCC(C(=O)O)N1C(=O)/C(=C2\C(=O)N(C)c3ccccc32)SC1=S (stereo not given)	u	u	45µM*	-37%	20µM*
COc1ccc(-n2c(Cc3cccn3C)nnc2SCC(=O)Nc2ccc3c(c2)OCCO3)cc1	2%	-32%	u	-19%	50µM*
COc1ccc(-n2c(/C=C/c3cc(OC)c(OC)cc3OC)nc3cc4ccccc4cc3c2=O)cc1Cl	3%	u	28µM*	-3%	-14%[59 µM]
N#Cc1c([N+](=O)[O-])cc([N+](=O)[O-])cc1S(=O)(=O)Cc1ccccc1	-2%	79µM*	u	-38%	u
CC1=C(C(=O)Nc2ccccc2)C(c2ccc(N(C)C)cc2)NC(=O)N1 (stereo not given)	15%	-5%[11.4 µM]	-7%	-10%	-4%[12.7 µM]
O=C(CSc1nc2ccccc2s1)Nc1ccc2c(c1)oc1ccccc12	2%	-10%	19%	25%	-4%[59 µM]
COc1ccc(Br)c2oc(S)cc(=O)c12	23%	35µM*	-9%	34%	7.1µM*
CC(=O)NC(CCS(C)(=O)=O)C(=O)Nc1cccc(C(C)=O)c1 (stereo not given)	4%	4%	8%	23%	25µM*
CCOC(=O)C1=C(O)/C(=C/c2ccc(CNC(=O)C(=O)Nc3ccc(C)cc3)o2)N=C1C	4%	-14%	50µM*	4%	32µM*
C=CCn1c(C(O)c2ccccc2)nc2ccccc21 (stereo not given)	3%	-33%	2%	1%	15%[0.501 µM]
Nc1ccccc1C(=O)NNc1ncc(C(F)(F)F)cc1Cl	-4%	-19%	50µM*	40%	28%
O=C1CC(N2CCN(Cc3ccccc3)CC2)C(=O)N1c1ccccc1 (stereo not given)	0%	-14%	0%	22%	1%[2.33 µM]
Cc1ccc2c(c1)c(C)cc(=O)n2CCC(=O)O	16%	89µM*	50µM*	-16%	u
COc1cccc(N2CCN(C(=O)c3ccc4ccccc4c3)CC2)c1	10%	u	-2%	-20%	50µM*
COC(=O)c1cc2c(n(-c3ccccc3)c1=O)CCCC2=O	-1%	-23%	x	11%	x
OC(CC#CCN1CCCC1)(c1ccccc1)c1ccccc1	-2%	-30%	-24%	26%	28µM*
CN(C)c1ccc(C(=S)N2CCCCC2)cc1	34%	-35%	-39%	-21%	u
O=C(C[n+]1cc(Br)cc(Br)c1)c1ccc(-c2ccccc2)cc1	3%	u	u	17%	25µM*
O=c1[nH]c2c(s1)C(c1ccccc1)C1C3CCC(C3)C1S2 (stereo not given)	2%	-28%	-22%	5%	45µM*
[N-]=[N+]=CC(=O)CCCN1C(=O)c2ccccc2C1=O	-6%	-5%[57.1 µM]	12%	18%	6%[59 µM]
Nc1nc(CN2CCN(c3ccccc3)CC2)nc(N2CCCc3ccccc32)n1	13%	50µM*	u	-6%	50µM*
CC(C)CNC(=O)C(=O)NNC(=O)C1CCCCC1	2%	u	-5%	26%	20µM*
COc1ccc(C(=O)Nc2ccc(S(=O)(=O)NC(C)=O)cc2)cc1[N+](=O)[O-]	3%	-18%	-15%	29%	50µM*
CCc1ccc(/C=N/Nc2nn[nH]n2)cc1	-32%	u	u	28%	10µM*
O=C(O)c1cccc(S(=O)(=O)N2CCN(C(c3ccccc3)c3ccccc3)CC2)c1	-2%	-15%	u	24%	35µM*
SMILES	GLS inhibitor	JMJD2A Tudor	BAZ2B block	HP1b chromo inh	G9a block
O=C1CCCc2oc3c(c21)CCCC3	7%	-3%	-21%	2%	50µM*
C[C@]12C(=O)N(c3ccccc3)C(=O)N1[C@@H]1c3ccccc3OC[C@@H]1[C@H]2c1ccccc1	5%	-19%	-9%	31%	-4%
COc1ccc(C(=O)/C=C/c2ccccc2)c(OC)c1	18%	-5%	5%	27%	15%[59 µM]
O=C(O)CSc1nc(-c2ccccc2)c(-c2ccccc2)[nH]1	8%	u	-37%	-5%[57 µM]	50µM*
O=C(c1ccc2c3c(cccc13)CC2)C1CCCN(Cc2cccnc2)C1 (stereo not given)	-23%	u	45µM*	-3%[57 µM]	x
Cc1ccc(S(=O)(=O)N2CN(CC3CCCO3)c3nc4ccccc4nc32)c(C)c1 (stereo not given)	-5%	-5%	u	9%	32µM*
COCC(C)NCc1cccc2ccccc12 (stereo not given)	1%	32µM*	-37%	-14%	32µM*
Cn1ccc(C(=O)NC(=S)N2CCSCC2)n1	21%	50µM*	-19%	u	13µM*
CCCCSc1nc(NCc2ccco2)c2c3c(sc2n1)COC(C)(C)C3	10%	-23%	-27%	29%	50µM*
N=C(N)c1ccc2cc(OC(=O)c3ccc(N=C(N)N)cc3)ccc2c1	-4%	x	x	x	10%[59 µM]
CC1(C)CC(=O)C(C(C2=C(O)CC(C)(C)CC2=O)c2ccc([N+](=O)[O-])cc2)C(=O)C1 (stereo not given)	23%	-10%	-16%	46%	32µM*
CN(C)c1ncc2nc(-c3cc(F)cc(F)c3)c(=O)n(CCC#N)c2n1	x	x	x	x	8%[0.501 µM]
C=CCN1C(C(=O)c2ccccc2)=C(OC(=O)COc2ccccc2)c2ccccc2S1(=O)=O	20%	20µM*	u	-1%	u
CNC(=O)COC(=O)/C=C/c1nc2ccccc2s1	-3%	-11%	-17%	34%	24%[59 µM]
O=C(O)c1ccc(Oc2ccc(S(=O)(=O)c3ccc(C(=O)O)c(C(=O)O)c3)cc2)cc1	-2%	u	u	16%	50µM*
CCc1ccc(NC(=O)COC(=O)CN2C(=O)COc3ccccc32)cc1	-1%	-6%	14%	43%	9%[59 µM]
Cc1cc(=O)[nH]c(SCC(=O)Nc2ccc(S(N)(=O)=O)cc2)n1	u	-35%	-21%	23%	u
O=C1C=C(O)c2c(O)cc(O)c(O)c2C1=O	u	1.6µM*	x	u	x
COc1ccc(-c2c(C)sc(NC(=O)c3ccnn3C)c2C#N)cc1	-1%	5%	1%	27%	-2%
CC1=C(C(=O)OC(C)C)C(c2ccco2)NC(=O)N1 (stereo not given)	-5%	u	u	9%	-10%[59 µM]
Cc1ccc(NC(=S)N(CCN(C)C)Cc2cccs2)cc1	15%	-14%	-19%	20%	u
